Among the data in the OligoGym collection are sensor-assay potency score (higher = more potent) values, retold here.
Also: reference of the scale not given here.

For one experiment, the target named is MIS12. The experiment can be described thus: pooled miR-30 sensor sort-seq; sequence = guide strand. The conditions noted are these: shRNA.
TTTTTTGCTCTTCTAATTCTGC came in with a sensor-assay potency score (higher = more potent) of -0.78. Regarding TAGATCCGAAGCATGCACGTTT, the sensor-assay potency score (higher = more potent) was 0.233. Sequence TTGAAATGCAATGTAGATCCGA displayed a sensor-assay potency score (higher = more potent) of 0.852. Turning to TATGATTCTACTTTTTGACAGG, the sensor-assay potency score (higher = more potent) is -0.668. The sequence TTGGTTTGAACAGTCACTGGTA gave a sensor-assay potency score (higher = more potent) of 0.981. Sequence TGAAATGCAATGTAGATCCGAA showed a sensor-assay potency score (higher = more potent) of 0.0164. In the case of TCTCCTTACATTTATCTTCAGG, the sensor-assay potency score (higher = more potent) was -1.19.

As to TAATGTTCTGTAGTTTTCTGGA, the sensor-assay potency score (higher = more potent) is -0.154.

The target of another experiment is MKNK2. The experiment is described as above. The conditions noted are these: shRNA.
In turn, ATCAGCTCTAGGACGTTCCTGT had a sensor-assay potency score (higher = more potent) of -0.0446.

Take TTGATGCAGGTCTGCACTCGGG: the sensor-assay potency score (higher = more potent) was -1.43.

As for TCCAGCTCGTTGAAGTGCCGGC, the sensor-assay potency score (higher = more potent) was -1.11.

As for TAGGACGTTCCTGTGTCCCTGG, the sensor-assay potency score (higher = more potent) turned out to be 0.366. The same measure, in the same setting: for TCAAACAGCATGTTCTGGCAGG the value was -0.787. The same measure, in the same setting: for TTGAGTTTGATGCCGCTGCCCA the value was -0.98. For the sequence TTATGCAGAAAGTCCAAGGCGC, the sensor-assay potency score (higher = more potent) is -0.181.

TTGTCGGGGAACTCGTACTTGC yielded a sensor-assay potency score (higher = more potent) of -1.05.

TTCCTCTGCAGGACCATGGGAG: the sensor-assay potency score (higher = more potent) was -0.448. TGATGCAGGTCTGCACTCGGGC had a sensor-assay potency score (higher = more potent) of -1.01.

TTTGTTATGCAGAAAGTCCAAG had a sensor-assay potency score (higher = more potent) of -0.811. In turn, TAGATGCTAGCCTCCTCGCTGA gave a sensor-assay potency score (higher = more potent) of -0.602.

A further experiment has as its target MLL. The experiment is described as above. The settings on record: shRNA.
With TTACTCTTCTCAATCTTGCAGA, the sensor-assay potency score (higher = more potent) was 0.352. The sequence TTCTGTTGTAGGCAGCTGCTGA showed a sensor-assay potency score (higher = more potent) of -0.148. The sequence TTTTCGTCGTTCTAGATCCAAA had a sensor-assay potency score (higher = more potent) of -1.11. The sequence TATCTCTGGAACTAGATCCCAT returned a sensor-assay potency score (higher = more potent) of 0.126. TTCTGCTTCACAATCCTCCTTA came in with a sensor-assay potency score (higher = more potent) of 0.726. The sequence TTGTTTAAGACTCTTACTCTTC yielded a sensor-assay potency score (higher = more potent) of -0.426. For TAAGACATGATCAACTACTTTG, the sensor-assay potency score (higher = more potent) was -0.602.

With TATACTTTTAGAATCTTTCTTC, the sensor-assay potency score (higher = more potent) came out at 0.988. On the same count and under the same terms, the same measure for TTAAAGTCCACTCTGATCCTGT: 0.574. Sequence TTTGCTTAGAACTATTGCCATT displayed a sensor-assay potency score (higher = more potent) of -1.46. Same read-out and setting: for TCGGTGTAGACTCTAATCGGGC the value was -1.36.

The target of another experiment is MMADHC. The description is as above. The settings on record: shRNA.
Take TGTATTGCACACTCTACTCTGG: the sensor-assay potency score (higher = more potent) was 0.407. In turn, TAATTTCTTGTTCAACAGGTGC registered a sensor-assay potency score (higher = more potent) of -0.82. With TTCTTCTGTGAAGCAGTCCCAT, the sensor-assay potency score (higher = more potent) is -0.488.

In turn, TGAGGTGACAATCAAAACCTAT had a sensor-assay potency score (higher = more potent) of -0.635. Still for that read-out and setting: for TTCGAGAGCATATATCTGGAGG the value was -0.923; for TTTTCTAAGAGCACTTCTCTTT, -0.6; for TTCTTCACTCCAAACAGTCATA, -1.24.

The sequence TTTCTTGTTCAACAGGTGCATC displayed a sensor-assay potency score (higher = more potent) of -1.26. Take TTTCACTTGATAAAGGTTCTGC: the sensor-assay potency score (higher = more potent) stood at 0.549.
